PubChem BioAssay AID1159580 (chemical genetic matrix, 2015)
Hit rate of the full screen: of about 5,500 compounds, about 2,000 (36%) were called active. Inconclusive results (about 18%) are left out. No stated cut-off is given here; in the data, active means normalized growth mostly below about 0.91 (no sharp cut-off); inconclusive means no clear call, values can overlap the other calls; inactive means mostly above about 0.92. This is one part of the list.

Experiment: chemical genetic growth profiling, strain panel (AID 1159580);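 further: tested at 20 µM; growth read once vehicle control cultures reached saturation at 30 °C; 1 = growth at the plate median or of vehicle wells; lower values mean less growth of the strain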
Settings: growth OD

Measured: normalized growth

COC(=O)CCC(C)[C@H]1CCC2C3C(C[C@H](O)[C@@]21C)[C@@]1(C)CC[C@@H](O)C[C@H]1C[C@H]3O (stereo not given in full)
inactive: S. cerevisiae deletion strains, locus YJR075W, strain HOC1, active compounds read low 0.986 | S. cerevisiae deletion strains, locus YKL009W, strain mrt4, active compounds read low 1.02 | S. cerevisiae deletion strains, locus YKL068W, active compounds read low 1 | S. cerevisiae deletion strains, locus YKL085W, strain MDH1 (second series), active compounds read low 1.01 | S. cerevisiae deletion strains, locus YKL085W, strain MDH1, active compounds read low 1.01 | S. cerevisiae deletion strains, locus YKL160W, strain elf1, active compounds read low 1.03 | S. cerevisiae deletion strains, locus YKR001C, strain vps1, active compounds read low 1 | S. cerevisiae deletion strains, locus YKR026C, strain gcn3, active compounds read low 1.03 | S. cerevisiae deletion strains, locus YKR091W, strain srl3, active compounds read low 1.01 | S. cerevisiae deletion strains, locus YLL001W, strain dnm1, active compounds read low 1.03 | S. cerevisiae deletion strains, locus YLL026W, active compounds read low 1.01 | S. cerevisiae deletion strains, locus YLL041C, strain sdh2, active compounds read low 1.01 | S. cerevisiae deletion strains, locus YLR027C, strain aat2, active compounds read low 1.01 | S. cerevisiae deletion strains, locus YLR039C, strain RIC1, active compounds read low 1.13 | S. cerevisiae deletion strains, locus YLR058C, strain SHM2, active compounds read low 1.01 | S. cerevisiae deletion strains, locus YLR102C, strain apc9, active compounds read low 1.03 | S. cerevisiae deletion strains, locus YLR113W, strain HOG1, active compounds read low 0.975 | S. cerevisiae deletion strains, locus YLR221C, strain rsa3, active compounds read low 1.02 | S. cerevisiae deletion strains, locus YLR258W, strain gsy2, active compounds read low 1.03 | S. cerevisiae deletion strains, locus YLR262C, strain YPT6 (second series), active compounds read low 1.02 | S. cerevisiae deletion strains, locus YLR262C, strain YPT6, active compounds read low 1.09 | S. cerevisiae deletion strains, locus YLR268W, strain sec22, active compounds read low 1.01 | S. cerevisiae deletion strains, locus YLR320W, strain mms22, active compounds read low 1.04 | S. cerevisiae deletion strains, locus YLR330W, strain CHS5, active compounds read low 1.01 | S. cerevisiae deletion strains, locus YLR342W, strain FKS1 (second series), active compounds read low 1.02 | S. cerevisiae deletion strains, locus YLR342W, strain FKS1, active compounds read low 1.01 | S. cerevisiae deletion strains, locus YLR357W, strain rsc2, active compounds read low 1.03 | S. cerevisiae deletion strains, locus YLR370C, strain arc18, active compounds read low 1.01 | S. cerevisiae deletion strains, locus YLR371W, strain rom2, active compounds read low 1.02 | S. cerevisiae deletion strains, locus YLR384C, strain iki3, active compounds read low 1 | S. cerevisiae deletion strains, locus YLR418C, strain cdc73, active compounds read low 0.932 | S. cerevisiae deletion strains, locus YML016C, strain PPZ1, active compounds read low 1.04 | S. cerevisiae deletion strains, locus YML032C, strain rad52, active compounds read low 1.01 | S. cerevisiae deletion strains, locus YML120C, strain ndi1, active compounds read low 1.02 | S. cerevisiae deletion strains, locus YML124C, strain tub3, active compounds read low 1.02 | S. cerevisiae deletion strains, locus YMR058W, strain fet3, active compounds read low 1.02 | S. cerevisiae deletion strains, locus YMR078C, strain ctf18, active compounds read low 1.04 | S. cerevisiae deletion strains, locus YMR125W, strain sto1, active compounds read low 1.03 | S. cerevisiae deletion strains, locus YMR129W, active compounds read low 1.01 | S. cerevisiae deletion strains, locus YMR205C, strain PFK2, active compounds read low 1.02 | S. cerevisiae deletion strains, locus YMR223W, strain ubp8, active compounds read low 0.996 | S. cerevisiae deletion strains, locus YMR231W, strain pep5, active compounds read low 1.01 | S. cerevisiae deletion strains, locus YMR263W, strain SAP30, active compounds read low 1.01 | S. cerevisiae deletion strains, locus YMR307W, strain GAS1, active compounds read low 0.86 | S. cerevisiae deletion strains, locus YNL067W, strain RPL9B, active compounds read low 1 | S. cerevisiae deletion strains, locus YNL071W, strain lat1, active compounds read low 1.01 | S. cerevisiae deletion strains, locus YNL128W, strain TEP1, active compounds read low 1.02 | S. cerevisiae deletion strains, locus YNL153C, strain GIM3, active compounds read low 0.988 | S. cerevisiae deletion strains, locus YNL183C, strain NPR1, active compounds read low 0.955 | S. cerevisiae deletion strains, locus YNL209W, strain ssb2, active compounds read low 1.02 | S. cerevisiae deletion strains, locus YNL233W, strain BNI4, active compounds read low 0.957 | S. cerevisiae deletion strains, locus YNL248C, strain rpa49, active compounds read low 1.04 | S. cerevisiae deletion strains, locus YNL250W, strain rad50, active compounds read low 1.01 | S. cerevisiae deletion strains, locus YNL271C, strain bni1, active compounds read low 1.02 | S. cerevisiae deletion strains, locus YNL298W, strain CLA4, active compounds read low 0.993 | S. cerevisiae deletion strains, locus YNL307C, strain MCK1, active compounds read low 1.03 | S. cerevisiae deletion strains, locus YNL322C, strain KRE1 (second series), active compounds read low 1.03 | S. cerevisiae deletion strains, locus YNL322C, strain KRE1, active compounds read low 1.02 | S. cerevisiae deletion strains, locus YNR049C, strain mso1, active compounds read low 1.01 | S. cerevisiae deletion strains, locus YNR052C, strain pop2, active compounds read low 1.01 | S. cerevisiae deletion strains, locus YOL006C, strain TOP1, active compounds read low 0.974 | S. cerevisiae deletion strains, locus YOL012C, strain htz1 0.777 | S. cerevisiae deletion strains, locus YOL147C, strain pex11, active compounds read low 1.03 | S. cerevisiae deletion strains, locus YOR001W, strain rrp6, active compounds read low 0.985 | S. cerevisiae deletion strains, locus YOR061W, strain CKA2, active compounds read low 1.04 | S. cerevisiae deletion strains, locus YOR069W, strain VPS5, active compounds read low 1.06 | S. cerevisiae deletion strains, locus YOR070C, strain gyp1, active compounds read low 0.995 | S. cerevisiae deletion strains, locus YOR080W, strain dia2, active compounds read low 1.01 | S. cerevisiae deletion strains, locus YOR083W, strain WHI5, active compounds read low 1.03 | S. cerevisiae deletion strains, locus YOR106W, strain vam3, active compounds read low 1.01 | S. cerevisiae deletion strains, locus YOR136W, strain idh2, active compounds read low 1.02 | S. cerevisiae deletion strains, locus YOR144C, strain elg1, active compounds read low 1.02 | S. cerevisiae deletion strains, locus YOR184W, strain ser1, active compounds read low 0.986 | S. cerevisiae deletion strains, locus YOR231W, strain MKK1, active compounds read low 0.991 | S. cerevisiae deletion strains, locus YOR265W, strain rbl2, active compounds read low 1.01 | S. cerevisiae deletion strains, locus YOR270C, strain vph1, active compounds read low 0.913 | S. cerevisiae deletion strains, locus YOR290C, strain snf2, active compounds read low 0.977 | S. cerevisiae deletion strains, locus YOR316C, strain cot1, active compounds read low 1.03 | S. cerevisiae deletion strains, locus YPL051W, strain arl3, active compounds read low 1.01 | S. cerevisiae deletion strains, locus YPL078C, strain atp4, active compounds read low 1.03 | S. cerevisiae deletion strains, locus YPL106C, strain sse1, active compounds read low 1.05 | S. cerevisiae deletion strains, locus YPL240C, strain hsp82, active compounds read low 1 | S. cerevisiae deletion strains, locus YPL241C, strain CIN2, active compounds read low 1.02 | S. cerevisiae deletion strains, locus YPL256C, strain CLN2, active compounds read low 0.981 | S. cerevisiae deletion strains, locus YPR119W, strain clb2, active compounds read low 1.03 | S. cerevisiae deletion strains, locus YPR141C, strain kar3, active compounds read low 1.03 | S. cerevisiae deletion strains, locus YPR163C, strain tif3, active compounds read low 1.03 | S. cerevisiae deletion strains, locus YPR167C, strain met16, active compounds read low 1.03 | S. cerevisiae deletion strains, strain wtn01, active compounds read low 1.01 | S. cerevisiae strains, strain wild type, active compounds read low 1.02
